Source: PubChem BioAssay (NCATS)
Records with an inconclusive call do not appear. Where a call stands in place of a potency, no number is given. Calls of active or inactive are those of the source. Calls come from the whole dose curve; as a rule, active = well fitted inhibition curve with a large enough effect; inconclusive = small, poorly fitted or top-dose-only effect; inactive = flat fitted curve, though single readings scatter.

Experiment: qHTS of Trypanosoma Brucei Inhibitors: LOPAC Validation (AID 624147)
Conditions: purified enzyme assay, luminescence, 45 min; series mostly up to 57.5 µM
Excerpt: Members of the Trypanosomatidae family of parasitic protozoans cause a spectrum of diseases throughout the tropical and subtropical world. Sleeping sickness, caused by two subspecies of Trypanosoma brucei, is endemic to areas of sub-Saharan Africa, while Chagas' disease, a manifestation of Trypanosoma cruzi infection, is prevalent throughout Central and South America. In addition, many species of Leishmania are responsible for a range of cutaneous and visceral diseases, causing ulcers, destructive lesions and kalaazar, a lethal infection of the viscera. These diseases cause severe public health and economic burdens on populations that are often already caught in a tragic cycle of poverty, poor nutrition and disease. Collectively, parasites of the trypanosomatid family infect 30 million people worldwide (~500 million live in endemic areas), and account for ~130K deaths annually. Existing treatments have developed little in the past 50 years, and suffer from toxicity, poor efficacy and resistance; the goal of this project is to develop lead drugs that will be suitable for entry into pre-clinical trials.
Glycolysis in axenically cultured T. cruzi, representing the intracellular pathogenic stage, is also essential for these parasites. {Engel, 1987} This project aims to discover and optimize selective inhibitors of the glycolytic enzyme pyruvate kinase (PYK) from Trypanosoma brucei, the parasite that causes sleeping sickness. […] Trypanosomatid PYKs show significant differences from their human counterparts including only 47-50% sequence identity and different allosteric and activation properties.{Callens, 1992} To this end, a qHTS was done against the MLSMR to discover inhibitors.
NIH Molecular Libraries Probe Production Network [MLPCN]
NIH Chemical Genomics Center [NCGC]
PI Name: Malcolm Walkinshaw, University of Edinburgh
2 uL of TbPYK/substrate buffer (columns 1-3, 5-48) are dispensed into Greiner white solid bottom 1536-well assay plates; column 4 receives only TEA buffer as 0x TbPYK controls. Compounds are then transferred via Kalypsys pin tool equipped with 1536-pin array (10 nL slotted pins, V&P Scientific, San Diego, CA). Following addition of compound, 2 uL of ADP (130 uM final concentration, all columns) is added to initiate the reaction. The plates are then incubated at room temperature for 45 minutes. Kinase-Glo Plus reagent is added (3 uL) and plates incubated for 10 minutes, before being transferred to a ViewLux high-throughput CCD imager (PerkinElmer) wherein single end-point measurements of luminescence are acquired using a clear filter. All reagents are diluted in an assay buffer consisting of 50 mM TEA (pH 7.2), 100 mM KCl, 10 mM MgCl2, 0.05% BSA and 0.01% Tween-20.
All screening operations will be performed on a fully integrated robotic system (Kalypsys, San Diego, CA) containing one RX-130 and two RX-90 anthropomorphic robotic arms (Staeubli, Duncan, SC). Library plates will be screened starting from the lowest and proceeding to the highest concentration. Vehicle-only plates, with DMSO being pin-transferred to columns 5-48, will be inserted uniformly at the beginning and the end of each library in order to monitor and record any shifts in the background, which can be affected by reagent dispensers or loss in enzyme activity over time. Screening data will be corrected, normalized, and concentration-effect relationships will be derived by using publicly-available curve fitting algorithms developed in-house (http://ncgc.nih.gov/pub/openhts).
Potency is the fitted concentration of half-maximal effect.

Structure (SMILES) | Potency
O=C(O)CCC(=O)N1CCCC1C(=O)O (stereo not given) | inactive
CC(/C=C/c1cccc(Oc2ccc(F)cc2)c1)N(O)C(N)=O (stereo not given) | inactive
NC1CCN(O)C1=O (stereo not given) | inactive
CN1CC(O)C(O)C(O)C1CO (stereo not given) | inactive
CCCCCCC(=O)OC1CC(C)(C)NC(C)(C)C1 | inactive
COc1ccc2c(c1)CCC1C2CC[C@@]2(C)C1CC[C@@H]2NCCCCCCN1C(=O)C=CC1=O (stereo not given in full) | inactive
c1ccc(C(NCc2cccnc2)(c2ccccc2)c2ccccc2)cc1 | inactive
NCCCNCCCCNCCCN | inactive
CCCCS(=N)(=O)CC[C@H](N)C(=O)O (stereo not given in full) | inactive
Clc1nccc2c1ccc1ccccc12 | inactive
Cn1c(=O)c2[nH]c(C3CCCC3)nc2n(C)c1=O | inactive
C=CC1(C)CC(=O)C2(O)C(C)(O1)C(OC(C)=O)C(O)C1C(C)(C)CCC(O)C12C (stereo not given) | inactive
CCCC(=O)NCCc1c2n(c3ccc(OC)cc13)CCCc1ccccc1-2 | inactive
CCN(CC)CCOC(=O)c1cc(Cl)c(N)cc1OC | inactive
Oc1cc(O)c2c(c1)O[C@H](c1ccc(O)c(O)c1)[C@@H](O)C2 | inactive
NC1CONC1=O (stereo not given) | inactive
CN1CCC2(CCN3CCc4c(oc5ccccc45)C3C2)N(C)C1=O (stereo not given) | inactive
O=C1NC(=O)c2cc(Nc3ccccc3)c(Nc3ccccc3)cc21 | inactive
O=C(O)c1cc2cc(F)ccc2[nH]1 | inactive
COC(=O)C1=C(C)NC(C)=C([N+](=O)[O-])C1c1ccccc1C(F)(F)F (stereo not given) | inactive

Structure (SMILES) | Potency
CCCCCCCCCC[Si](C)(C)CCC(=O)NC(Cc1ccc(C)cc1)c1ccccc1 (stereo not given) | inactive
COc1cccc(OC)c1OCCNCC1CSc2ccccc2O1 (stereo not given) | inactive
NC(N)=N[C@@H](CCC(=O)O)C(=O)O | inactive
NC(N)=NC(N)=Nc1ccccc1 | inactive
COC(=O)C(N)Cc1ccc(Cl)cc1 (stereo not given) | inactive
O=c1cc(-c2ccccc2)[nH]c2nc(Cl)ccc12 | inactive
NC(=O)c1cc[n+](CC2=C(C(=O)O)N3C(=O)[C@@H](NC(=O)[C@@H](c4ccccc4)S(=O)(=O)[O-])[C@H]3SC2)cc1 | inactive
CC(=O)/C(C)=N/O | inactive
CCN1C(=O)C=CC1=O | inactive
C[N+](C)(C)CC=O | inactive
CCCCOc1cc(CC2CNC(=O)N2)ccc1OC (stereo not given) | inactive
CC(=O)[C@H]1CCC2C3CC=C4C[C@@H](OS(=O)(=O)O)CC[C@]4(C)C3CC[C@@]21C (stereo not given in full) | inactive
CSC(=N)N | inactive
O=C(O)/C(=C/c1c(C(=O)O)[nH]c2cc(Cl)cc(Cl)c12)c1ccccc1 | inactive
N#CC(C#N)=C(N)/C(C#N)=C/c1ccc(O)cc1 | inactive
CC(C)(CO)Cc1cc(C(C)(C)C)c(O)c(C(C)(C)C)c1 | inactive
NC(Cc1cccc(-c2ccccc2CP(=O)(O)O)c1)C(=O)O (stereo not given) | inactive
S=C(S)N1CCCC1 | 23.9 µM (active)
Cc1nc2n(c(=O)c1CCN1CCC(c3noc4cc(F)ccc34)CC1)CCCC2O (stereo not given) | inactive
CC1=C(/C=C/C(C)=C/C=C/C(C)=C\C(=O)O)C(C)(C)CCC1 | inactive
